High-throughput results (PubChem BioAssay)
Hits are enriched below; roughly 19% of the tested compounds scored in any of these assays.
HT1080 IDH1KD tx: toxicity to HT-1080 IDH1 knockdown cells (counter line); 360,000 compounds, 2% hits; HT-1080 IDH1 knockdown viability, ATP luminescence, 48 h; Potency, µM (doses to about 46.1 µM), most hits filed as cytotoxic; AID 686971
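CellTiter-Glo luminescence after 48 h compound exposure at 37 degrees C of IDH1-knockdown HT-1080 cells in 5% FBS RPMI. %Activity scaled between DMSO wells and cell-free media wells, with curves fitted and assigned curve classes.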
TDP1 cell CPT: growth inhibition of DT40 Tdp1-/-;hTDP1 cells with camptothecin (screen for TDP1 inhibitors); chicken DT40 Tdp1-/-;hTDP1 cells + 20 nM CPT, ATP luminescence, 48 h; 420,000 compounds, 12% hits; Potency, µM (titrated, usually from 46.2 µM), most hits filed as inhibitors; AID 686979; also: nearly all actives have a fitted effect of over 55% in size
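Chicken DT40 Tdp1-/- cells complemented with human TDP1, 400 cells/well, exposed to compounds plus 20 nM camptothecin for at least 48 h at 37 C; viability read as ATP content by CellTiter-Glo luminescence.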
DT40 TDP1 no CPT: qHTS for Inhibitors of human tyrosyl-DNA phosphodiesterase 1 (TDP1): qHTS in cells in absence of CPT | DT40 Tdp1-/- hTDP1 cells, no CPT, ATP luminescence, 48 h | Potency, µM (doses to about 46.2 µM), hits mostly inhibitors | 420,000 compounds, 15% hits; also: nearly all actives have a fitted effect of over 55% in size
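Chicken DT40 Tdp1-/- cells stably complemented with human TDP1 were seeded at 400 cells/well with DMSO in place of 20 nM camptothecin. After compound pinning, cells grew at least 48 hr at 37 °C; viability read by CellTiter-Glo luminescence.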
IL1B secr inh: blocks inflammasome-driven IL-1 beta release; 360,000 compounds, 4.7% hits; THP-1 LPS/ATP IL-1B secretion, AlphaLISA, 16 h; stronger effect = lower value; activity change, % at 57.5 µM; in the data active = activity change below about -50%; inconclusive = mostly about -30% to -49%
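Secreted IL-1B measured by AlphaLISA bead assay after 16 h compound exposure of THP-1 cells; compounds (final up to 57.5 uM) added 1 h before LPS (250 ng/mL) and ATP (1.25 mM) stimulation; lower signal means less secretion.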
HT1080NT lethal: kills 2HG-producing HT-1080-NT fibrosarcoma cells; Potency, µM (highest dose often 46.1 µM), most hits filed as cytotoxic; 360,000 compounds, 1.6% hits; AID 686970; HT-1080-NT fibrosarcoma viability, CellTiter-Glo ATP luminescence, 48 h;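 also: NT is the 2HG producing partner of a matched IDH1 knockdown line; nearly all actives have a fitted effect of over 55% in size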
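Luminescent CellTiter-Glo readout after 48 hours of compound exposure at 37 degrees C defined viability of HT-1080-NT cells. Activity was normalized to DMSO wells and cell-free media wells; concentration-response curves were fitted and assigned curve classes.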
Large screens that a line does not name were inactive. Unless noted, calls follow the shape of the dose curve; as a rule, active = well fitted curve in the direction sought with a large enough effect; inconclusive = small, poorly fitted or top-dose-only effect, or another doubt; inactive = no such curve, though single readings can be large; an effect the other way counts as inactive or inconclusive.

CC(=O)c1c(N2CCN(c3cccc(Cl)c3)CC2)nc(=S)n(-c2ccccc2)c1C	TDP1 cell CPT inconclusive, DT40 TDP1 no CPT inconclusive, IL1B secr inh -102
O=C(O)c1ccc(Sc2nnc(-c3cccc(Br)c3)o2)c([N+](=O)[O-])c1	none
CCCS(=O)(=O)NC(=O)C1(C)CCCN(C(=O)c2c(F)cccc2F)C1 (stereo not given)	none
Cc1ccc(S(=O)(=O)N2CCOC23CCN(C(=O)C(=O)NCCC(C)C)CC3)cc1	none
CCC(=O)Nc1ccc(NC(=O)c2cc3ccccc3o2)c(OC)c1	TDP1 cell CPT inconclusive, DT40 TDP1 no CPT 10µM
COc1ccc(OC)c(NC(=O)Nc2cccc(OCc3cc(=O)n4cc(C)ccc4n3)c2)c1	TDP1 cell CPT 8.2µM, DT40 TDP1 no CPT 18µM (no result: HT1080 IDH1KD tx, IL1B secr inh, HT1080NT lethal)
O=C(c1cccc(C(F)(F)F)c1)N1CCOC12CCN(c1ncc(C(F)(F)F)cc1Cl)CC2	TDP1 cell CPT 23.1µM, DT40 TDP1 no CPT 23.1µM, IL1B secr inh inconclusive
CC1CCc2cc(F)cc3c2N1C(=O)C(C(=O)Nc1cnccn1)C3=O (stereo not given)	TDP1 cell CPT 1µM, DT40 TDP1 no CPT 0.79µM (no result: HT1080 IDH1KD tx, IL1B secr inh, HT1080NT lethal)
Cc1cc(C)cc(Oc2ccccc2/C=N\O)c1	none
CCOC(=O)N1CCN(C(=O)C2CCCN(Cc3nc(-c4ccc(Cl)cc4)oc3C)C2)CC1 (stereo not given)	TDP1 cell CPT 9.2µM, DT40 TDP1 no CPT 5.8µM, IL1B secr inh inconclusive, HT1080NT lethal inconclusive
O=C(O)c1cc([N+](=O)[O-])cc([N+](=O)[O-])c1N1CCN(c2cccc(C(F)(F)F)c2)CC1	none
COc1cc(CN2CCOc3ccc(CN4CCN(CCO)CC4)cc3C2)ccc1F	none (no result: HT1080 IDH1KD tx, IL1B secr inh, HT1080NT lethal)
Cc1ccc(Cl)cc1N1CCN(c2nc3ccc(C(=O)c4ccccc4)cc3n3cnnc23)CC1	TDP1 cell CPT 18µM, DT40 TDP1 no CPT 23µM (no result: HT1080 IDH1KD tx, IL1B secr inh, HT1080NT lethal)
CC(C)Cn1c(SCC(=O)N2CCN(S(=O)(=O)c3ccccc3)CC2)nc2ccccc21	TDP1 cell CPT 18µM, DT40 TDP1 no CPT inconclusive, IL1B secr inh -52
CC(C#N)(NC(=O)CN1CCN(S(=O)(=O)c2cccc(F)c2)CC1)C1CC1 (stereo not given)	none
O=[N+]([O-])c1cc(CN2CCN(c3cccc(C(F)(F)F)c3)CC2)c2cccnc2c1O	HT1080 IDH1KD tx inconclusive, TDP1 cell CPT 0.92µM, DT40 TDP1 no CPT 1.5µM, HT1080NT lethal inconclusive
CCc1cccc(NC(=O)CN2CCCN(Cc3cccc(C)c3)S2(=O)=O)c1	TDP1 cell CPT inconclusive, DT40 TDP1 no CPT 29.1µM (no result: HT1080 IDH1KD tx, IL1B secr inh, HT1080NT lethal)
CCCCCCCNC(=O)C1(CC2CC(c3cccc(Br)c3)=NO2)CCN(C(=O)OC(C)(C)C)CC1 (stereo not given)	TDP1 cell CPT inconclusive, DT40 TDP1 no CPT 15µM
C#CCOc1nc(C)cc(C)c1S(=O)(=O)c1ccccc1C	IL1B secr inh -56
C(=N\Nc1nc2ccccc2[nH]1)/c1ccc2c(c1)OCO2	TDP1 cell CPT inconclusive, DT40 TDP1 no CPT inconclusive, IL1B secr inh inconclusive
COC(=O)[C@]12CCCCC=C1N(Cc1ccco1)C(=O)[C@H](CC(=O)NCc1ccc(C)o1)C2	TDP1 cell CPT inconclusive, DT40 TDP1 no CPT inconclusive
O=C1CCC(C(=O)N2CCCCO2)CN1Cc1cccc(F)c1 (stereo not given)	none
C[C@@H]1CN([C@@H](C)CO)C(=O)CCCn2nncc2CO[C@H]1CN(C)C(=O)Nc1cccc(Oc2ccccn2)c1	none
COc1ccc(S(=O)(=O)NCc2ccc(C(=O)N3CCN(Cc4ccccc4)CC3)cc2)cc1	TDP1 cell CPT inconclusive
Cc1occc1-c1nnc(SCC(=O)c2cc3ccccc3oc2=O)o1	none
O=C(NCC(c1cccnc1)N1CCN(Cc2ccccc2)CC1)C(=O)Nc1ccc(Cl)cc1 (stereo not given)	TDP1 cell CPT 13µM, DT40 TDP1 no CPT 7.31µM (no result: HT1080 IDH1KD tx, IL1B secr inh, HT1080NT lethal)
CCOC(=O)c1ccc(NC(=O)C2CCCN(c3ccc(Sc4ccc(C)cc4)nn3)C2)cc1 (stereo not given)	TDP1 cell CPT inconclusive, DT40 TDP1 no CPT 8.2µM (no result: HT1080 IDH1KD tx, IL1B secr inh, HT1080NT lethal)
COc1ccc(S(=O)(=O)N2c3ccccc3OCC2C)cc1 (stereo not given)	HT1080 IDH1KD tx 0.651µM, TDP1 cell CPT 0.581µM, DT40 TDP1 no CPT 0.82µM, HT1080NT lethal 0.651µM
O=C(O)c1ccc(NC(=S)NC(NC(=O)c2ccco2)C(Cl)(Cl)Cl)cc1 (stereo not given)	none
COc1ccc2cc(CN(Cc3cccnc3)Cc3nnnn3Cc3ccccc3)c(=O)[nH]c2c1	TDP1 cell CPT inconclusive, DT40 TDP1 no CPT inconclusive
COc1ccc(N(Cc2cc3cccc(C)c3[nH]c2=O)S(C)(=O)=O)cc1	TDP1 cell CPT inconclusive, DT40 TDP1 no CPT inconclusive
